Compounds without any hit were thinned out: in the full panel of roughly 79,000, 15% have a hit. Values without a mark were called inactive. Calls of active or inactive are those of the source. Rule as the data show it: active = growth inhibition above about 70%; inactive = the rest.
What was measured:
[1] = NCI Yeast Anticancer Drug Screen. Data for the wt1 strain (AID 149);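 also: 0% = growth of vehicle-treated wt1 cultures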; details: S. cerevisiae wt1 strain (SPY 50644) growth inhibition, active compounds read high
Method in brief: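 Yeast wt1 strain exposed to compounds; growth inhibition measured relative to vehicle-treated controls.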

[2] = NCI Yeast Anticancer Drug Screen. Data for the mgt1 strain (AID 153); details: S. cerevisiae mgt1 mutant growth inhibition, active compounds read high
Method in brief: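 Strain: mgt1 yeast, one of a set carrying defined DNA damage repair or cell cycle control alterations. Compound-treated growth compared with vehicle.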

[3] = NCI Yeast Anticancer Drug Screen. Data for the rad50 strain (AID 155);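 also: 0% = growth of vehicle-only cultures of the same strain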; details: S. cerevisiae rad50 strain growth inhibition, active compounds read high
Method in brief: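 Yeast carrying a defined DNA repair defect were exposed to test compounds, and growth was compared with vehicle-treated controls to give percent inhibition.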

[4] = NCI Yeast Anticancer Drug Screen. Data for the mec2-1 strain (AID 157); details: S. cerevisiae mec2-1 strain, active compounds read high
Method in brief: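 Strain: mec2-1 (DNA repair/cell cycle alteration). Compound exposure, then growth measured; inhibition expressed relative to vehicle.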

[5] = NCI Yeast Anticancer Drug Screen. Data for the rad14 strain (AID 159);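 also: 0% = growth of vehicle-treated control cultures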; details: S. cerevisiae rad14 strain growth inhibition, active compounds read high
Method in brief: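 Yeast cells carrying a defined DNA-repair defect were exposed to compounds, and growth inhibition was calculated relative to vehicle-treated control cultures.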

[6] = NCI Yeast Anticancer Drug Screen. Data for the sgs1 mgt1 strain (AID 161);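 also: 0% = growth of cultures given vehicle only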; details: S. cerevisiae sgs1 mgt1 strain, active compounds read high
Method in brief: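 Test agents were incubated with a DNA-repair-mutant yeast strain. Growth was then read and compared against vehicle-treated controls.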

[7] = NCI Yeast Anticancer Drug Screen. Data for the CLN2oe strain (AID 163);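 also: 0% = growth of vehicle-only control cultures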; details: S. cerevisiae CLN2oe strain, active compounds read high
Method in brief: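 Growth of a genetically modified yeast strain is measured after compound exposure and compared with cultures given vehicle alone.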

[8] = NCI Yeast Anticancer Drug Screen. Data for the cln2 rad14 strain (AID 165);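 also: 0% = growth equal to vehicle treated cultures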; details: S. cerevisiae cln2 rad14 strain, active compounds read high
Method in brief: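 Compounds are applied to the cln2 rad14 yeast strain, and growth is then compared with that of vehicle-treated cultures to give inhibition.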

[9] = NCI Yeast Anticancer Drug Screen. Data for the bub3 strain (AID 167); details: S. cerevisiae bub3 mutant strain, active compounds read high
Method in brief: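 Compounds were applied to a genetically altered yeast strain carrying a cell-cycle control defect. Growth inhibition was scored against vehicle-treated controls.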

[10] = NCI Yeast Anticancer Drug Screen. Data for the wt2 strain (AID 169);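 also: 0% = growth of vehicle-treated yeast cultures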; details: S. cerevisiae wt2 strain growth inhibition, active compounds read high
Method in brief: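 This strain belongs to a panel of yeast strains with defined genetic alterations in DNA damage repair or cell cycle control. Compounds are applied, and growth inhibition is measured against vehicle-treated cultures.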

[11] = NCI Yeast Anticancer Drug Screen. Data for the mlh1 strain (AID 171);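 also: 0% = growth of vehicle-treated control cultures of the same strain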; details: S. cerevisiae mlh1 strain growth inhibition, active compounds read high
Method in brief: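 Growth of the mutant yeast strain after compound exposure, expressed as inhibition relative to vehicle-only controls.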

[12] = NCI Yeast Anticancer Drug Screen. Data for the sgs1 strain (AID 173);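 also: 0% = growth of vehicle-only control cultures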; details: S. cerevisiae sgs1 mutant, active compounds read high
Method in brief: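 Growth of a yeast strain bearing a defined genetic alteration is measured after compound treatment. Inhibition is expressed relative to vehicle-only controls.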

[13] = NCI Yeast Anticancer Drug Screen. Data for the mlh1 rad18 strain (AID 175); details: S. cerevisiae mlh1 rad18 strain growth inhibition, active compounds read high
Method in brief: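 Read-out is yeast growth inhibition, calculated against vehicle-only controls. The compound was applied to a strain engineered with DNA damage repair alterations.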

[14] = NCI Yeast Anticancer Drug Screen. Data for the rad18 strain (AID 177); details: S. cerevisiae rad18 mutant growth inhibition, active compounds read high
Method in brief: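 Growth of the mutant yeast strain after compound exposure, normalised to vehicle-only cultures.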

[15] = at 5.0 µM (retest, dose inferred, filed as 0.5)
[16] = at 50.0 µM (retest, dose inferred, filed as 5.0)

## O=C(O)c1cc2ccccc2c2c1C(=O)c1ccccc1-2
[1]; at 1.2 µM
  growth inhibition: -4%
[1]; at 3.7 µM
  growth inhibition: 16%
[1]; at 11.0 µM
  growth inhibition: 47%
[1]; at 33.0 µM
  growth inhibition: 94% (active)
[1]; at 100.0 µM
  growth inhibition: 94% (active)
[2]; at 1.2 µM
  growth inhibition: 11%
[2]; at 3.7 µM
  growth inhibition: 20%
[2]; at 11.0 µM
  growth inhibition: 43%
[2]; at 33.0 µM
  growth inhibition: 95% (active)
[2]; at 100.0 µM
  growth inhibition: 95% (active)
[3]; at 1.2 µM
  growth inhibition: 4%
[3]; at 3.7 µM
  growth inhibition: 19%
[3]; [15]
  growth inhibition: 8%
[3]; at 11.0 µM
  growth inhibition: 77% (active)
[3]; at 33.0 µM
  growth inhibition: 95% (active)
[3]; [16]
  growth inhibition: 94% (active)
[3]; at 50.0 µM
  growth inhibition: 88.2% (active)
[3]; at 100.0 µM
  growth inhibition: 93% (active)
[4]; at 1.2 µM
  growth inhibition: -9%
[4]; at 3.7 µM
  growth inhibition: 9%
[4]; [15]
  growth inhibition: 25%
[4]; at 11.0 µM
  growth inhibition: 29%
[4]; at 33.0 µM
  growth inhibition: 95% (active)
[4]; [16]
  growth inhibition: 96% (active)
[4]; at 50.0 µM
  growth inhibition: 91.5% (active)
[4]; at 100.0 µM
  growth inhibition: 92% (active)
[5]; at 1.2 µM
  growth inhibition: 8%
[5]; at 3.7 µM
  growth inhibition: 21%
[5]; at 11.0 µM
  growth inhibition: 43%
[5]; at 33.0 µM
  growth inhibition: 94% (active)
[5]; at 100.0 µM
  growth inhibition: 95% (active)
[6]; [15]
  growth inhibition: 0%
[6]; [16]
  growth inhibition: 94% (active)
[6]; at 50.0 µM
  growth inhibition: 92.6% (active)
[7]; at 1.2 µM
  growth inhibition: 13%
[7]; at 3.7 µM
  growth inhibition: 28%
[7]; at 11.0 µM
  growth inhibition: 64%
[7]; at 33.0 µM
  growth inhibition: 96% (active)
[7]; at 100.0 µM
  growth inhibition: 95% (active)
[8]; [15]
  growth inhibition: 45%
[8]; [16]
  growth inhibition: 97% (active)
[8]; at 50.0 µM
  growth inhibition: 88.8% (active)
[9]; at 1.2 µM
  growth inhibition: -1%
[9]; at 3.7 µM
  growth inhibition: 7%
[9]; [15]
  growth inhibition: 14%
[9]; at 11.0 µM
  growth inhibition: 56%
[9]; at 33.0 µM
  growth inhibition: 95% (active)
[9]; [16]
  growth inhibition: 96% (active)
[9]; at 50.0 µM
  growth inhibition: 90.8% (active)
[9]; at 100.0 µM
  growth inhibition: 94% (active)
[10]; at 1.2 µM
  growth inhibition: -1%
[10]; at 3.7 µM
  growth inhibition: 11%
[10]; at 11.0 µM
  growth inhibition: 49%
[10]; at 33.0 µM
  growth inhibition: 96% (active)
[10]; at 100.0 µM
  growth inhibition: 95% (active)
[11]; at 1.2 µM
  growth inhibition: 9%
[11]; at 3.7 µM
  growth inhibition: 14%
[11]; at 11.0 µM
  growth inhibition: 59%
[11]; at 33.0 µM
  growth inhibition: 95% (active)
[11]; at 100.0 µM
  growth inhibition: 95% (active)
[12]; at 1.2 µM
  growth inhibition: 18%
[12]; at 3.7 µM
  growth inhibition: 28%
[12]; at 11.0 µM
  growth inhibition: 69%
[12]; at 33.0 µM
  growth inhibition: 95% (active)
[12]; at 100.0 µM
  growth inhibition: 96% (active)
[13]; [15]
  growth inhibition: 22%
[13]; [16]
  growth inhibition: 97% (active)
[13]; at 50.0 µM
  growth inhibition: 90% (active)
[14]; at 1.2 µM
  growth inhibition: 5%
[14]; at 3.7 µM
  growth inhibition: 12%
[14]; at 11.0 µM
  growth inhibition: 43%
[14]; at 33.0 µM
  growth inhibition: 95% (active)
[14]; at 100.0 µM
  growth inhibition: 94% (active)

## Cn1c(-c2ccc(/C=N\N3CCN(/N=C/c4ccc(-c5c[n+]6ccccc6n5C)cc4)CC3)cc2)c[n+]2ccccc12
[1]; at 1.2 µM
  growth inhibition: -9%
[1]; at 3.7 µM
  growth inhibition: -13%
[1]; at 11.0 µM
  growth inhibition: -4%
[1]; at 33.0 µM
  growth inhibition: 28%
[1]; at 100.0 µM
  growth inhibition: 92% (active)
[2]; at 1.2 µM
  growth inhibition: -30%
[2]; at 3.7 µM
  growth inhibition: -10%
[2]; at 11.0 µM
  growth inhibition: -27%
[2]; at 33.0 µM
  growth inhibition: 38%
[2]; at 100.0 µM
  growth inhibition: 91% (active)
[3]; at 1.2 µM
  growth inhibition: -15%
[3]; at 3.7 µM
  growth inhibition: -16%
[3]; [15]
  growth inhibition: -2%
[3]; at 11.0 µM
  growth inhibition: -4%
[3]; at 33.0 µM
  growth inhibition: 51%
[3]; [16]
  growth inhibition: 94% (active)
[3]; at 50.0 µM
  growth inhibition: 49%
[3]; at 100.0 µM
  growth inhibition: 91% (active)
[4]; at 1.2 µM
  growth inhibition: -8%
[4]; at 3.7 µM
  growth inhibition: -17%
[4]; [15]
  growth inhibition: 15%
[4]; at 11.0 µM
  growth inhibition: 11%
[4]; at 33.0 µM
  growth inhibition: 78% (active)
[4]; [16]
  growth inhibition: 96% (active)
[4]; at 50.0 µM
  growth inhibition: 25.4%
[4]; at 100.0 µM
  growth inhibition: 93% (active)
[5]; at 1.2 µM
  growth inhibition: -31%
[5]; at 3.7 µM
  growth inhibition: -36%
[5]; at 11.0 µM
  growth inhibition: -16%
[5]; at 33.0 µM
  growth inhibition: 17%
[5]; at 100.0 µM
  growth inhibition: 84% (active)
[6]; [15]
  growth inhibition: 19%
[6]; [16]
  growth inhibition: 95% (active)
[6]; at 50.0 µM
  growth inhibition: 72.4% (active)
[7]; at 1.2 µM
  growth inhibition: -22%
[7]; at 3.7 µM
  growth inhibition: -41%
[7]; at 11.0 µM
  growth inhibition: -27%
[7]; at 33.0 µM
  growth inhibition: 52%
[7]; at 100.0 µM
  growth inhibition: 86% (active)
[8]; [15]
  growth inhibition: -5%
[8]; [16]
  growth inhibition: 69%
[8]; at 50.0 µM
  growth inhibition: 22.4%
[9]; at 1.2 µM
  growth inhibition: -13%
[9]; at 3.7 µM
  growth inhibition: 0%
[9]; [15]
  growth inhibition: 19%
[9]; at 11.0 µM
  growth inhibition: -2%
[9]; at 33.0 µM
  growth inhibition: 54%
[9]; [16]
  growth inhibition: 95% (active)
[9]; at 50.0 µM
  growth inhibition: 80.5% (active)
[9]; at 100.0 µM
  growth inhibition: 91% (active)
[10]; at 1.2 µM
  growth inhibition: -50%
[10]; at 3.7 µM
  growth inhibition: -36%
[10]; at 11.0 µM
  growth inhibition: -37%
[10]; at 33.0 µM
  growth inhibition: 74% (active)
[10]; at 100.0 µM
  growth inhibition: 92% (active)
[12]; at 1.2 µM
  growth inhibition: -20%
[12]; at 3.7 µM
  growth inhibition: -33%
[12]; at 11.0 µM
  growth inhibition: -17%
[12]; at 33.0 µM
  growth inhibition: 65%
[12]; at 100.0 µM
  growth inhibition: 90% (active)
[13]; [15]
  growth inhibition: 46%
[13]; [16]
  growth inhibition: 94% (active)
[13]; at 50.0 µM
  growth inhibition: 84.3% (active)
[14]; at 1.2 µM
  growth inhibition: -23%
[14]; at 3.7 µM
  growth inhibition: -19%
[14]; at 11.0 µM
  growth inhibition: -31%
[14]; at 33.0 µM
  growth inhibition: 47%
[14]; at 100.0 µM
  growth inhibition: 87% (active)

Source: PubChem BioAssay (NCI)
